The campaign covered roughly 5,500 compounds. About 2,000 (36%) were called active. Not shown: some 18% with an inconclusive outcome. Rule as the data show it: active = normalized growth mostly below about 0.91 (no sharp cut-off); inconclusive = no clear call, values can overlap the other calls; inactive = mostly above about 0.92. Some of the results follow.
Test: chemical genetic growth profiling, strain panel (AID 1159580);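 also: tested at 20 µM; growth read once vehicle control cultures reached saturation at 30 °C; 1 = growth at the plate median or of vehicle wells; lower values mean less growth of the strain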
Settings: growth OD

Measured: normalized growth

CC(C(=O)O)c1ccc(C(=O)c2cccs2)cc1 (stereo not drawn)
inactive: S. cerevisiae deletion strains, locus YKL009W, strain mrt4, active compounds read low 1.02 | S. cerevisiae deletion strains, locus YKL068W, active compounds read low 1.01 | S. cerevisiae deletion strains, locus YKL085W, strain MDH1 (second series), active compounds read low 0.983 | S. cerevisiae deletion strains, locus YKL085W, strain MDH1, active compounds read low 0.983 | S. cerevisiae deletion strains, locus YKL160W, strain elf1, active compounds read low 0.992 | S. cerevisiae deletion strains, locus YKL190W, strain CNB1, active compounds read low 1 | S. cerevisiae deletion strains, locus YKR001C, strain vps1, active compounds read low 1.01 | S. cerevisiae deletion strains, locus YKR026C, strain gcn3, active compounds read low 0.987 | S. cerevisiae deletion strains, locus YKR091W, strain srl3, active compounds read low 1.01 | S. cerevisiae deletion strains, locus YLL001W, strain dnm1, active compounds read low 0.995 | S. cerevisiae deletion strains, locus YLL026W, active compounds read low 0.99 | S. cerevisiae deletion strains, locus YLL041C, strain sdh2, active compounds read low 0.996 | S. cerevisiae deletion strains, locus YLR027C, strain aat2, active compounds read low 1.01 | S. cerevisiae deletion strains, locus YLR039C, strain RIC1, active compounds read low 1.01 | S. cerevisiae deletion strains, locus YLR058C, strain SHM2, active compounds read low 1.01 | S. cerevisiae deletion strains, locus YLR102C, strain apc9, active compounds read low 1.01 | S. cerevisiae deletion strains, locus YLR113W, strain HOG1, active compounds read low 0.968 | S. cerevisiae deletion strains, locus YLR221C, strain rsa3, active compounds read low 0.991 | S. cerevisiae deletion strains, locus YLR258W, strain gsy2, active compounds read low 1 | S. cerevisiae deletion strains, locus YLR262C, strain YPT6 (second series), active compounds read low 0.951 | S. cerevisiae deletion strains, locus YLR262C, strain YPT6, active compounds read low 1 | S. cerevisiae deletion strains, locus YLR268W, strain sec22, active compounds read low 1.01 | S. cerevisiae deletion strains, locus YLR320W, strain mms22, active compounds read low 1 | S. cerevisiae deletion strains, locus YLR330W, strain CHS5, active compounds read low 0.999 | S. cerevisiae deletion strains, locus YLR342W, strain FKS1 (second series), active compounds read low 1 | S. cerevisiae deletion strains, locus YLR342W, strain FKS1, active compounds read low 1 | S. cerevisiae deletion strains, locus YLR357W, strain rsc2, active compounds read low 0.967 | S. cerevisiae deletion strains, locus YLR370C, strain arc18, active compounds read low 0.998 | S. cerevisiae deletion strains, locus YLR371W, strain rom2, active compounds read low 1.02 | S. cerevisiae deletion strains, locus YLR384C, strain iki3, active compounds read low 1.01 | S. cerevisiae deletion strains, locus YLR418C, strain cdc73, active compounds read low 1.03 | S. cerevisiae deletion strains, locus YML016C, strain PPZ1, active compounds read low 1.01 | S. cerevisiae deletion strains, locus YML032C, strain rad52, active compounds read low 1.02 | S. cerevisiae deletion strains, locus YML120C, strain ndi1, active compounds read low 1 | S. cerevisiae deletion strains, locus YML124C, strain tub3, active compounds read low 1.02 | S. cerevisiae deletion strains, locus YMR058W, strain fet3, active compounds read low 1.02 | S. cerevisiae deletion strains, locus YMR078C, strain ctf18, active compounds read low 1.02 | S. cerevisiae deletion strains, locus YMR125W, strain sto1, active compounds read low 0.976 | S. cerevisiae deletion strains, locus YMR129W, active compounds read low 0.985 | S. cerevisiae deletion strains, locus YMR205C, strain PFK2, active compounds read low 0.965 | S. cerevisiae deletion strains, locus YMR223W, strain ubp8, active compounds read low 1.02 | S. cerevisiae deletion strains, locus YMR231W, strain pep5, active compounds read low 0.991 | S. cerevisiae deletion strains, locus YMR263W, strain SAP30, active compounds read low 1 | S. cerevisiae deletion strains, locus YMR307W, strain GAS1, active compounds read low 0.997 | S. cerevisiae deletion strains, locus YNL067W, strain RPL9B, active compounds read low 1 | S. cerevisiae deletion strains, locus YNL071W, strain lat1, active compounds read low 1 | S. cerevisiae deletion strains, locus YNL153C, strain GIM3, active compounds read low 1 | S. cerevisiae deletion strains, locus YNL183C, strain NPR1, active compounds read low 0.949 | S. cerevisiae deletion strains, locus YNL209W, strain ssb2, active compounds read low 1.01 | S. cerevisiae deletion strains, locus YNL233W, strain BNI4, active compounds read low 1 | S. cerevisiae deletion strains, locus YNL248C, strain rpa49, active compounds read low 1.02 | S. cerevisiae deletion strains, locus YNL250W, strain rad50, active compounds read low 1.01 | S. cerevisiae deletion strains, locus YNL271C, strain bni1, active compounds read low 1.02 | S. cerevisiae deletion strains, locus YNL298W, strain CLA4, active compounds read low 1.02 | S. cerevisiae deletion strains, locus YNL307C, strain MCK1, active compounds read low 1.02 | S. cerevisiae deletion strains, locus YNL322C, strain KRE1 (second series), active compounds read low 0.994 | S. cerevisiae deletion strains, locus YNR049C, strain mso1, active compounds read low 0.998 | S. cerevisiae deletion strains, locus YNR052C, strain pop2, active compounds read low 1.01 | S. cerevisiae deletion strains, locus YOL006C, strain TOP1, active compounds read low 0.978 | S. cerevisiae deletion strains, locus YOL012C, strain htz1 0.883 | S. cerevisiae deletion strains, locus YOL147C, strain pex11, active compounds read low 1.01 | S. cerevisiae deletion strains, locus YOR001W, strain rrp6, active compounds read low 1.01 | S. cerevisiae deletion strains, locus YOR061W, strain CKA2, active compounds read low 1.01 | S. cerevisiae deletion strains, locus YOR069W, strain VPS5, active compounds read low 1 | S. cerevisiae deletion strains, locus YOR070C, strain gyp1, active compounds read low 1 | S. cerevisiae deletion strains, locus YOR080W, strain dia2, active compounds read low 0.988 | S. cerevisiae deletion strains, locus YOR083W, strain WHI5, active compounds read low 1 | S. cerevisiae deletion strains, locus YOR106W, strain vam3, active compounds read low 0.995 | S. cerevisiae deletion strains, locus YOR136W, strain idh2, active compounds read low 1.02 | S. cerevisiae deletion strains, locus YOR144C, strain elg1, active compounds read low 1.02 | S. cerevisiae deletion strains, locus YOR184W, strain ser1, active compounds read low 1.02 | S. cerevisiae deletion strains, locus YOR231W, strain MKK1, active compounds read low 0.993 | S. cerevisiae deletion strains, locus YOR265W, strain rbl2, active compounds read low 0.992 | S. cerevisiae deletion strains, locus YOR270C, strain vph1, active compounds read low 0.997 | S. cerevisiae deletion strains, locus YOR290C, strain snf2, active compounds read low 1.01 | S. cerevisiae deletion strains, locus YOR316C, strain cot1, active compounds read low 1.02 | S. cerevisiae deletion strains, locus YPL051W, strain arl3, active compounds read low 0.989 | S. cerevisiae deletion strains, locus YPL055C, strain LGE1, active compounds read low 1.02 | S. cerevisiae deletion strains, locus YPL078C, strain atp4, active compounds read low 0.983 | S. cerevisiae deletion strains, locus YPL106C, strain sse1, active compounds read low 0.979 | S. cerevisiae deletion strains, locus YPL240C, strain hsp82, active compounds read low 0.992 | S. cerevisiae deletion strains, locus YPL256C, strain CLN2, active compounds read low 1.02 | S. cerevisiae deletion strains, locus YPR119W, strain clb2, active compounds read low 1.01 | S. cerevisiae deletion strains, locus YPR141C, strain kar3, active compounds read low 1.01 | S. cerevisiae deletion strains, locus YPR163C, strain tif3, active compounds read low 1.02 | S. cerevisiae deletion strains, locus YPR167C, strain met16, active compounds read low 1.02 | S. cerevisiae deletion strains, strain wtn01, active compounds read low 1.01 | S. cerevisiae strains, strain wild type, active compounds read low 1

— PubChem BioAssay AID1159580 (chemical genetic matrix, 2015)
